Here are results for 13 compounds from PubChem BioAssay.

Structures are written as SMILES. Activity calls are given as the source filed them.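 The calls were made as follows, unless noted: active = binding below the plate cutoff, the plate median minus 3 SD, with a reading above zero; inconclusive = below the plate cutoff but reading exactly zero; inactive = the rest.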

Assay [1] is described as follows: reduced mouse 2C T cell binding to pMHC/ICAM-1 vesicles – MLPCN validation set, flow cytometry, LFA-1/ICAM-1 modulator project, pilot screen (AID 2523;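 active = response below a set limit, under 55% cells CD8-positive and vesicle-bound, and CD8 cells' 90th-percentile brightness under 279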;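 as to vesicle binding response: mean PE anti-B7-1 fluorescence of CD8+ cells relative to row control; 100% = QL9-loaded vesicles with DMSO vehicle in the same plate row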). Particulars: 2C mouse CD8+ T cells, at 7 µM, stronger effect = lower value; double positive events: measured here: CD8+/vesicle+ event percentage. (In general: In flow cytometry, cells or beads pass a laser one at a time.)

The target of assay [2] is Integrin beta-1 (Homo sapiens) + Integrin alpha-4 (Homo sapiens) (UniProt P13612+P05556). Briefly: alpha4beta1 integrin LIBS antibody binding reduction – U937 cells, HUTS-21 mAb, flow cytometry, validation set, VLA-4 allosteric modulator project, pilot screen (AID 2674;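 active = inhibition above 50%, about 3 SD of the validation set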;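 also: antibody binding induced by the VLA-4 ligand LDV present at three times its Kd; 0% = LDV ligand with antibody and no compound and 100% = antibody without LDV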). The conditions noted are these: HUTS-21 LIBS mAb binding, at 6.7 µM, stronger effect = higher value, binding induced by LDV ligand.

Assay [3] is described as follows: calorie-restriction mimetic ROS inhibitors, yeast – validation compound set, pilot screen (AID 2706;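 active = superoxide response below 65% of plate, a cut near 3 SD across the whole screen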;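 also: yeast exposed to compound for one week at 30 degrees C before staining; 100% = mean of all compound wells on the same plate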). The conditions noted are these: S. cerevisiae aging, superoxide DHE fluorescence; at 10 µM, stronger effect = lower value.
The target of assay [4] is Beta-adrenergic receptor kinase 1 (Homo sapiens) (UniProt P25098). Briefly: GRK2 binders displacing RNA aptamer, biochemical, validation, human GRK2, bead flow cytometry (AID 488806;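 active = aptamer binding inhibition above 30%, about 3 SD of noise from non-fluorescent compounds; inactive = inhibition at or below 30%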). The conditions noted are these: bead-bound GRK2, FAM-aptamer displacement, at 10 µM, stronger effect = higher value.
The target of assay [5] is Beta-2 adrenergic receptor (Homo sapiens) (UniProt P07550). Briefly: agonist-induced loss of surface beta2AR – cell-based, FAP fluorogen, flow cytometry, validation set, pilot screen (AID 504459;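 active = percent response above 42, roughly 3 SD of non-fluorescent test compounds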;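 also: agonist-driven loss of surface beta2AR via internalization measured by FAP dye flow cytometry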). The conditions noted are these: Am2.2-beta2AR cells, at 10 µM, stronger effect = higher value.
In assay [6] the target is AP-2 complex subunit beta (Homo sapiens) (UniProt P63010). Kind of assay: beta-arrestin/AP2 interaction blockers – biochemical, validation set, GST-AP2 beads, flow cytometry, pilot screen (AID 504541;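 active = inhibition above 54%, about 3 SD of non-fluorescent compounds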;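 also: AP2 carries R879A mutation and is captured from E. coli lysate; bead-bound FITC arrestin peptide fluorescence measuring arrestin peptide binding to AP2; 0% = DMSO wells and 100% = excess unlabeled arrestin peptide control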). The conditions noted are these: FITC arrestin peptide, at 10 µM, stronger effect = higher value, AP2 beta2 appendage fragment, R879A mutant.
The nature of assay [7]: cytosolic pH regulators acting via V-ATPase – S. cerevisiae, pHLuorin, HTS validation (AID 504600; in the data active = response above about 15%;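 also: plate controls were DMSO for no effect and reference compound for full effect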). Particulars: V-ATPase proton transport, at 10 µM, stronger effect = higher value.
For assay [8], the system named is anti-desmoglein-3 scFv antibody binding to human DSG3. Briefly: blockers of pathogenic pemphigus antibody–desmoglein-3 binding – biochemical, validation compound set, bead-based, flow cytometry, pilot screen (AID 588368).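 Also: signal is the median channel fluorescence of bead-bound GFP antibody.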 Particulars: Protein G beads, DSG3-Fc, scFv-GFP binding, at 10 µM, stronger effect = lower value.
The nature of assay [9]: Nile Red efflux blockade in pump-expressing yeast – validation compound set, multiplex, phenotypic, pilot screen (AID 588506;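 active = efflux inhibition above 0.42, the validation set average plus 4 SD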;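 also: Nile Red retained in cells so higher fluorescence means more efflux inhibition; 0 = negative control wells and 1 = enniatin B 25 µM full block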). The conditions noted are these: S. cerevisiae pump-expressing triplex, Nile Red efflux flow cytometry; at 10 µM; stronger effect = higher value; the pumps come from Candida albicans.
Assay [10] deals with ATP-binding cassette sub-family B member 6 (Homo sapiens) (UniProt Q9NP58). Briefly: blockers of ABCB6-driven porphyrin uptake – K562-ABCB6 cells, flow cytometry, validation set, pilot screen (AID 588550;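 active = inhibition above the screen-wide mean plus 3 SD, about 51%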;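 also: 0% = DMSO wells and 100% = benzethonium chloride 70 µM positive control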). The conditions noted are these: K562-ABCB6 porphyrin accumulation, 1 h, at 10 µM, stronger effect = higher value.
Assay [11] is described as follows: AML differentiation inducers, ER-HoxA9 marrow cells – cell-based, GFP/MAC1 double positive, flow cytometry, validation set, primary screen (AID 588685;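 active = differentiation response of at least 50%, scaled between solvent and reference control, from cells with both markers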;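 also: compound exposure lasts four days before antibody staining and flow analysis; 0% = DMSO wells and 100% = 5 µM fulvestrant positive control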). Particulars: stronger effect = higher value, normalized: vehicle 0, fulvestrant 100.

Chain of Beta-adrenergic receptor kinase 1 (Homo sapiens) (P25098 whole entry, looked up): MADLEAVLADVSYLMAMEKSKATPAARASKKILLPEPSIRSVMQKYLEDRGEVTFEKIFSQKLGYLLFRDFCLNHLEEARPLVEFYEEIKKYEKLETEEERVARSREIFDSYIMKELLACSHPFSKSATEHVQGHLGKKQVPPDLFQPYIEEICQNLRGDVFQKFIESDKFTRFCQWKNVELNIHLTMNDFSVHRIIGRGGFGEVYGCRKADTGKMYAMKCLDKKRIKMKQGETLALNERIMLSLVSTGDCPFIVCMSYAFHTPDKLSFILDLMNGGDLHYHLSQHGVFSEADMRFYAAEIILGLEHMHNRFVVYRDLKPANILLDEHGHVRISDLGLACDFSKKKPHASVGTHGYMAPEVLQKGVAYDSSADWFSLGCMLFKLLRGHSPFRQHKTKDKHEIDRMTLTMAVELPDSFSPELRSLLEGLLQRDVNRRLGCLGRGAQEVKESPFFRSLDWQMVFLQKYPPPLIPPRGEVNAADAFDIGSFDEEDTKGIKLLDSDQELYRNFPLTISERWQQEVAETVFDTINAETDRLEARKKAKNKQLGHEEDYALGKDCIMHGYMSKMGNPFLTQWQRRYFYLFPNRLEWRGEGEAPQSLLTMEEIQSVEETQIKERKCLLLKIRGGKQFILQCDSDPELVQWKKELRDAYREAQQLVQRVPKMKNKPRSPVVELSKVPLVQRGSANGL
Chain of ATP-binding cassette sub-family B member 6 (Homo sapiens) (Q9NP58 whole entry, looked up): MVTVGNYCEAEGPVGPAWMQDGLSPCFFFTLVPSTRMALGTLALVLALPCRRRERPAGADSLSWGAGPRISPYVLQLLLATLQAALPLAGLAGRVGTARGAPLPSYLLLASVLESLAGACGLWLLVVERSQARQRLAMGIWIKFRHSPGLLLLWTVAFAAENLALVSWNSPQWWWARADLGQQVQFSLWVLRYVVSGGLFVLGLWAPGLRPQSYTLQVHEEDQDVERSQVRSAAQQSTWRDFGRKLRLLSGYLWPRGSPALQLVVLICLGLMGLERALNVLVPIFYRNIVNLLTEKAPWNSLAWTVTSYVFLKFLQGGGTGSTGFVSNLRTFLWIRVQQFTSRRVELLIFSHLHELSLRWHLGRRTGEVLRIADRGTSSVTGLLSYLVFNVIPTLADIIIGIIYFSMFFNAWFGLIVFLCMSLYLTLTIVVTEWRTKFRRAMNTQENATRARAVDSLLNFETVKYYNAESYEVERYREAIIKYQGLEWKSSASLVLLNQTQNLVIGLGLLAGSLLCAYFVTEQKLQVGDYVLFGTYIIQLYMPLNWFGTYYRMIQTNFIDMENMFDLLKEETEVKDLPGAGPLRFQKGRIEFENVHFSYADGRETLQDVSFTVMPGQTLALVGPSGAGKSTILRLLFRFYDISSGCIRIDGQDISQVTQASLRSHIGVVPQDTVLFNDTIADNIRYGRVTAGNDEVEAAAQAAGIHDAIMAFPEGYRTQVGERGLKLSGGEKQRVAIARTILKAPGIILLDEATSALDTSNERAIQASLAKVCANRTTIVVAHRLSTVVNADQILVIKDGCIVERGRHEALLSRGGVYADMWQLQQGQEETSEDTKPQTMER
Chain of AP-2 complex subunit beta (Homo sapiens) (P63010 whole entry, looked up, the tested form may be a part, one chain of several): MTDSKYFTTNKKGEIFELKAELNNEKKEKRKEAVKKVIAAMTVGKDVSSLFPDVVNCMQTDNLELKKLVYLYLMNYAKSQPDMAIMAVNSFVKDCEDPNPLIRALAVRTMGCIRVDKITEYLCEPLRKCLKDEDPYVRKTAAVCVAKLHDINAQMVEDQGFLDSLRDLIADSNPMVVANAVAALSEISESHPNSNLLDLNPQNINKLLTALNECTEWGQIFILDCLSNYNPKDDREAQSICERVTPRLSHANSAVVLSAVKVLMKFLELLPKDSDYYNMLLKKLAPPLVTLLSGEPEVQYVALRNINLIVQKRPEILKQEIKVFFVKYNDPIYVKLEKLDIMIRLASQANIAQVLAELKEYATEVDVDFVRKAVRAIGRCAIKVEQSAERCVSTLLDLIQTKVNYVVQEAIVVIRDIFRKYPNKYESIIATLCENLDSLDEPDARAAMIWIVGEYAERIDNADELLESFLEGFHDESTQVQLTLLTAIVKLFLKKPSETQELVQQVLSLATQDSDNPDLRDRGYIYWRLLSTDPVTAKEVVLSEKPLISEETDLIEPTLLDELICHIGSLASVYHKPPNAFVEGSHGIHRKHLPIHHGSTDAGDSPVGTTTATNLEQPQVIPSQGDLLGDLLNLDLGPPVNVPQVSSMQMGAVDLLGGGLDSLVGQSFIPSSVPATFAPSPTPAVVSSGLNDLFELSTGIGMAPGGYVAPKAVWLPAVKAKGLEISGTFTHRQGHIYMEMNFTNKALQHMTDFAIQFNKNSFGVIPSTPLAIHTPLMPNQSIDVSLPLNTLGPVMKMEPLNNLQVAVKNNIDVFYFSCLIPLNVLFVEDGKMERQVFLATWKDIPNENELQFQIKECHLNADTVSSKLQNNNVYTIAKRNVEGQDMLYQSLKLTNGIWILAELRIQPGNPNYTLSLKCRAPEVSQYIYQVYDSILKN
Chain of Beta-2 adrenergic receptor (Homo sapiens) (P07550 whole entry, looked up): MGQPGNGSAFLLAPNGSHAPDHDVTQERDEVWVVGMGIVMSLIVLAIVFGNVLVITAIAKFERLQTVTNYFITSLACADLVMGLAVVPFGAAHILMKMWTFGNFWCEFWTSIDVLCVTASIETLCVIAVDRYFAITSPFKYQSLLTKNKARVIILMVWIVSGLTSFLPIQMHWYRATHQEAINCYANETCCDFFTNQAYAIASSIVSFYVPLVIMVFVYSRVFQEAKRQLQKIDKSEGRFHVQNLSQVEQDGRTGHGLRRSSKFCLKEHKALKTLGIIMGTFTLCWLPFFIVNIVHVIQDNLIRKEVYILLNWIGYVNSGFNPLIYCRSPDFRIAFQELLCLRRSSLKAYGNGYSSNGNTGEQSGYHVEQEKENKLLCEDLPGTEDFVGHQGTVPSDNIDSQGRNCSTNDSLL
Chain of Integrin beta-1 (Homo sapiens) + Integrin alpha-4 (Homo sapiens) (P05556 whole entry, looked up): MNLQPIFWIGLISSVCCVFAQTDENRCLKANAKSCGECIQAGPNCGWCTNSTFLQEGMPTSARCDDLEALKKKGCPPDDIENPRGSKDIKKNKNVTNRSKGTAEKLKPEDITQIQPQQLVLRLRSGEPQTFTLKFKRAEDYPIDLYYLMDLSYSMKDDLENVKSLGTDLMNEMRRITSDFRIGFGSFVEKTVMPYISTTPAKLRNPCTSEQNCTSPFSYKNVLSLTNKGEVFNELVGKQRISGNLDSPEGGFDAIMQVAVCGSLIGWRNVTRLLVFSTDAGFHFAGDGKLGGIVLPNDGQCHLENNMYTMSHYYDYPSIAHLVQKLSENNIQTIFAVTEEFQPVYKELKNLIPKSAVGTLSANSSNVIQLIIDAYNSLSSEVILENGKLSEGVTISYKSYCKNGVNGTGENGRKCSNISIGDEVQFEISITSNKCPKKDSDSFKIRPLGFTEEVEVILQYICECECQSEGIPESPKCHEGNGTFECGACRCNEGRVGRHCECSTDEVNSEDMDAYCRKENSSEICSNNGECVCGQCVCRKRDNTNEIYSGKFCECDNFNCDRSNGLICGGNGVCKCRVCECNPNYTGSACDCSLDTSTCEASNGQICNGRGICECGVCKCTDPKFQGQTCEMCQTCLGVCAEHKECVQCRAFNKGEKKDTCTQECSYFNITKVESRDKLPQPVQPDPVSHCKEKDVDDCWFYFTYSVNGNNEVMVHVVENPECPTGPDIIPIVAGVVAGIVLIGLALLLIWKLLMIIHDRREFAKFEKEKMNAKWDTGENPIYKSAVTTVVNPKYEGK
Chain of Integrin beta-1 (Homo sapiens) + Integrin alpha-4 (Homo sapiens) (P13612 whole entry, looked up): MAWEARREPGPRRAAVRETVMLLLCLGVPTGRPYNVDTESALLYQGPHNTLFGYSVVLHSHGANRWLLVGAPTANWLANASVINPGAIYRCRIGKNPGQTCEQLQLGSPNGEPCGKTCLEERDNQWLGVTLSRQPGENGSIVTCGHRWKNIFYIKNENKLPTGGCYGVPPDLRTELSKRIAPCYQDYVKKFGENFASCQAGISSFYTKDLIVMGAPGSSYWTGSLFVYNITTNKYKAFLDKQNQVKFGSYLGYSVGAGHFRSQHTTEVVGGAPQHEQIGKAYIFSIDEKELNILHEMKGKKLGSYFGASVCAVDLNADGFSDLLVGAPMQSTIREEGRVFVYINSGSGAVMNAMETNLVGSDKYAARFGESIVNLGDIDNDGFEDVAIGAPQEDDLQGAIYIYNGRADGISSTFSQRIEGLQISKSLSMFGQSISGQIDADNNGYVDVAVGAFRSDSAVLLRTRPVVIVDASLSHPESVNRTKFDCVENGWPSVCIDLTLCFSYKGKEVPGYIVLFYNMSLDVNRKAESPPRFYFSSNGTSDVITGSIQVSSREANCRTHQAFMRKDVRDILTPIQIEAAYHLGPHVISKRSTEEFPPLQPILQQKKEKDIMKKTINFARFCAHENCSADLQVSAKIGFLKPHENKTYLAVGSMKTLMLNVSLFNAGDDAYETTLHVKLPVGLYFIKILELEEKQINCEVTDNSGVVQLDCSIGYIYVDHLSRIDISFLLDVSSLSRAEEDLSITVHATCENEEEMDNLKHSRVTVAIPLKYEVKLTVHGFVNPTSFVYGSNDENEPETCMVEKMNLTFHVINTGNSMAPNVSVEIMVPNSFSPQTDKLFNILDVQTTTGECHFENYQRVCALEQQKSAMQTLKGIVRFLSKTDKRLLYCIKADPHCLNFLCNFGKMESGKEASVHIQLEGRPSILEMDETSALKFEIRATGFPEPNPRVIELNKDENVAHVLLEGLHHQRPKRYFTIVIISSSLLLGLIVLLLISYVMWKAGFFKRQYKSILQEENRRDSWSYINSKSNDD

By inhibition is commonly meant the change of the read-out against control, counted positive when it falls. In assay [1], `CNc1nc(Nc2ccccc2)nc(OCC(F)(F)F)n1` returned a double positive events of 64.8%. The vesicle binding response in assay [1] was 135% (inactive). The inhibition is 6.95% (inactive) in assay [2], 44.3% (inactive) in assay [6] and -3% (inactive) in assay [10]. In addition, the superoxide response (% of plate) in [3] was 98.2% (inactive). The aptamer binding inhibition in [4] was -3% (inactive). For the same compound, the response in assay [5] was -3.68% (inactive); in [7] it was -7.15% (inactive). The binding (% of control) in assay [8] was 101% (inactive). Also, the efflux inhibition (fraction of control) in assay [9] is -0.185 (inactive). Besides, in assay [11], the differentiation response was 4.2% (inactive).
In assay [1], `CCC(=O)Oc1ccc(/C(CC)=C(\CC)c2ccc(OC(=O)CC)cc2)cc1` returned a double positive events of 67.2%. For the same compound, the vesicle binding response in [1] was 174% (inactive). In addition, the inhibition was 19.1% (inactive) in [2], -4.91% (inactive) in assay [6] and 11% (inactive) in [10]. Also, the superoxide response (% of plate) in assay [3] was 94.7% (inactive). Also, in [4], the aptamer binding inhibition is 3% (inactive). The results for the response in assay [5] and in assay [7] were -5.73% (inactive) and 2.77% (inactive), respectively. The binding (% of control) in [8] was 84.1% (inactive). In addition, the efflux inhibition (fraction of control) in [9] was -0.02 (inactive). The differentiation response in [11] is -4.09% (inactive).
With `CCS(=O)(=O)Nc1cc(OC)c(OC)cc1Cc1nccc2cc(OC)c(OC)cc12`, in assay [1], the double positive events is 57.8%. Besides, the vesicle binding response in [1] was 90.7% (inactive). For the same compound, the inhibition in assay [2] was -9.63% (inactive); in [6] it was -7.26% (inactive); in assay [10] it was 0% (inactive). For the same compound, the superoxide response (% of plate) in assay [3] was 93.2% (inactive). Also, in assay [4], the aptamer binding inhibition is -1% (inactive). The response is -40% (inactive) in [5] and 4.6% (inactive) in [7]. In addition, the binding (% of control) in [8] was 106% (inactive). Besides, the efflux inhibition (fraction of control) in assay [9] was 0.08 (inactive). Moreover, the differentiation response in assay [11] is -5.97% (inactive).
For `O=C(NCc1ccccc1Cl)NC(=O)c1ccccc1`, the double positive events in assay [1] is 62%. Besides, in [1], the vesicle binding response was 221% (inactive). Further, the results for the inhibition in assay [2], in [6] and in assay [10] were 6.46% (inactive), 8.1% (inactive) and 7% (inactive), respectively. For the same compound, the superoxide response (% of plate) in assay [3] was 115% (inactive). In addition, the aptamer binding inhibition in [4] was 4% (inactive). Besides, the response in assay [5] is 0.79% (inactive); in assay [7], -5.42% (inactive). The binding (% of control) in assay [8] is 98.7% (inactive). In addition, in assay [9], the efflux inhibition (fraction of control) was 0.19 (inactive). For the same compound, the differentiation response in assay [11] was 1.64% (inactive).
As to `COc1cccc(OC)c1C(=O)Nc1nc2ccc([N+](=O)[O-])cc2s1`, the double positive events in [1] turned out to be 60.8%. In addition, the vesicle binding response in assay [1] was 91.9% (inactive). The inhibition in assay [2] was -14.5% (inactive); in assay [6] it was 10.3% (inactive); in [10] it was 8% (inactive). In addition, in [3], the superoxide response (% of plate) was 101% (inactive). Moreover, the aptamer binding inhibition in assay [4] is -2% (inactive). In addition, the response in [5] is 4.56% (inactive); in assay [7], 1.22% (inactive). Moreover, the binding (% of control) in [8] is 101% (inactive). For the same compound, the efflux inhibition (fraction of control) in [9] is 0.005 (inactive). Further, in [11], the differentiation response is -3.11% (inactive).
In the case of `COC(=O)c1cc(OC)c(OC)cc1NC(=O)Nc1ccc(OC)cc1OC`, the double positive events in assay [1] was determined as 58.5%. For the same compound, the vesicle binding response in assay [1] is 105% (inactive). In addition, the inhibition in assay [2] is -14.5% (inactive); in assay [6], 11.9% (inactive); in [10] it was 7% (inactive). For the same compound, in [3], the superoxide response (% of plate) is 82% (inactive). For the same compound, the aptamer binding inhibition in assay [4] is 0% (inactive). The values for the response in [5] and in assay [7] were 5.38% (inactive) and -1.21% (inactive), respectively. Moreover, in assay [8], the binding (% of control) is 100% (inactive). For the same compound, in [9], the efflux inhibition (fraction of control) is -0.205 (inactive). Moreover, in assay [11], the differentiation response is 13% (inactive).
`COc1ccc(C(=O)Nc2nc3ccccc3c(=O)[nH]2)cc1`: the double positive events in assay [1] was found to be 65.5%. Also, in [1], the vesicle binding response is 352% (inactive). Further, the inhibition in [2] is 3.67% (inactive); in assay [6] it was 4.94% (inactive); in assay [10], 4% (inactive). Moreover, the superoxide response (% of plate) in [3] was 84.4% (inactive). In addition, in assay [4], the aptamer binding inhibition was 0% (inactive). Moreover, the response in assay [5] was 37.4% (inactive); in assay [7] it was -8.54% (inactive). Also, in assay [8], the binding (% of control) was 99.1% (inactive). Moreover, the efflux inhibition (fraction of control) in assay [9] was -0.03 (inactive). For the same compound, the differentiation response in assay [11] is 0% (inactive).
In assay [1], `Cc1ccc2c(c1)c1c(n2C)C(=O)CCC1` gave a double positive events of 57.6%. Further, the vesicle binding response in [1] was 126% (inactive). In addition, the inhibition in [2] is -7.79% (inactive); in [6], -3.89% (inactive); in assay [10] it was 0% (inactive). Besides, in [3], the superoxide response (% of plate) is 86.4% (inactive). The aptamer binding inhibition in [4] is 2% (inactive). The figures for the response in [5] and in assay [7] were 6.59% (inactive) and -3.07% (inactive), respectively. The binding (% of control) in assay [8] is 97.9% (inactive). Besides, in assay [9], the efflux inhibition (fraction of control) was 0.41 (inactive). Further, in assay [11], the differentiation response is -8.96% (inactive).
Compound `O=c1[nH]cnc2c1ncn2[C@@H]1O[C@H](CO)[C@@H](O)[C@H]1O` displayed a double positive events in assay [1] of 62%. The vesicle binding response in assay [1] is 140% (inactive). The inhibition in assay [2] is -15.6% (inactive); in assay [6], -10.3% (inactive); in assay [10] it was 5% (inactive). Moreover, the superoxide response (% of plate) in [3] was 86.8% (inactive). The aptamer binding inhibition in [4] was 2% (inactive). Further, the response in assay [5] was -18% (inactive); in [7], -0.11% (inactive). Further, the binding (% of control) in assay [8] is 106% (inactive). Besides, the efflux inhibition (fraction of control) in [9] is 0.12 (inactive). In addition, the differentiation response in assay [11] was -7.94% (inactive).
Compound `Nc1ccc2[nH]ncc2c1` gave a double positive events in assay [1] of 62.1%. Moreover, the vesicle binding response in assay [1] is 174% (inactive). In addition, the inhibition in assay [2] is -8.62% (inactive); in assay [6], 11.5% (inactive); in assay [10] it was -7% (inactive). For the same compound, in assay [3], the superoxide response (% of plate) is 110% (inactive). For the same compound, in [4], the aptamer binding inhibition was 12% (inactive). The response in assay [5] was 20.4% (inactive); in assay [7], 1.54% (inactive). The binding (% of control) in assay [8] was 104% (inactive). For the same compound, the efflux inhibition (fraction of control) in assay [9] is 0.73 (active). The differentiation response in assay [11] was 87.2% (active).
Compound `COc1ccc(C(=O)Nc2ccc(OC)c([N+](=O)[O-])c2)cc1Br` came in with a double positive events in [1] of 59%. Besides, the vesicle binding response in assay [1] was 113% (inactive). Also, the inhibition in assay [2] is 4.27% (inactive); in assay [6], 7.87% (inactive); in assay [10] it was 2% (inactive). Further, the superoxide response (% of plate) in [3] was 92.1% (inactive). In addition, in assay [4], the aptamer binding inhibition was -1% (inactive). The response in assay [5] is 8.89% (inactive); in [7] it was 4.22% (inactive). Besides, in assay [8], the binding (% of control) was 83.4% (inactive). For the same compound, the efflux inhibition (fraction of control) in assay [9] was -0.175 (inactive). Further, the differentiation response in assay [11] was -10.4% (inactive).
Take `CCN1C(=O)C(CC(=O)Nc2ccc(F)cc2)N(Cc2ccc3c(c2)OCO3)C1=S` (stereo unspecified): the double positive events in [1] worked out at 56.3%. Also, in [1], the vesicle binding response is 124% (inactive). The results for the inhibition in assay [2], in assay [6] and in assay [10] were 7.76% (inactive), -7.91% (inactive) and 4% (inactive), respectively. Also, in assay [3], the superoxide response (% of plate) was 101% (inactive). Moreover, in [4], the aptamer binding inhibition is 0% (inactive). Further, the response was 22.9% (inactive) in assay [5] and 0.48% (inactive) in [7]. Moreover, in [8], the binding (% of control) is 107% (inactive). Besides, the efflux inhibition (fraction of control) in [9] was 0.44 (active). The differentiation response in [11] was 58.4% (active).
In turn, `O=C1CCCCCN1Cc1ccccc1` came in with a double positive events in assay [1] of 62.4%. Besides, in [1], the vesicle binding response is 208% (inactive). In addition, the figures for the inhibition in assay [2], in assay [6] and in [10] were 3.67% (inactive), -4.78% (inactive) and 5% (inactive), respectively. In addition, the superoxide response (% of plate) in [3] is 97.2% (inactive). The aptamer binding inhibition in [4] is 7% (inactive). The response in [5] was -1.56% (inactive); in [7], 5.84% (inactive). Moreover, the binding (% of control) in assay [8] is 101% (inactive). Further, the efflux inhibition (fraction of control) in assay [9] was -0.24 (inactive). Besides, in [11], the differentiation response is 8.8% (inactive).
